Assay [1] in a line: optical density shifts of acrAB sulA E. coli – strain DRC41, OD650, 48 h, E. coli filamentation inducer project, primary screen (AID 1152).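 Further: E. coli MC1000 strain DRC41 lacking acrAB efflux pump and sulA.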 The note with it: higher = more signal, called active from +8 up or from −8 down.
A short description of assay [2]: probe aLefty1 binding on compound microarray – biochemical, small-molecule microarray, 635/667 nm fluorescence, primary screen (AID 1153).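 Further: score merges spot fluorescence with signal-to-noise ratio from the scanned slide images.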 As to conditions: higher = more signal.
Assay [3] in a line: plasmodial surface anion channel blockers, osmotic lysis – cell-based, P. falciparum Indochina, OD700, 1 h, primary screen (AID 1154). The note with it: P. falciparum Indochina infected RBC osmotic lysis, higher = more signal, called active from +8 up or from −8 down.
Assay [4] in a line: plasmodial surface anion channel blockers, osmotic lysis – cell-based, P. falciparum Indochina, OD700, 2 h, primary screen (AID 1155).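 Further: lysis reports solute entry through the parasite surface anion channel PSAC.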 As to conditions: P. falciparum Indochina infected erythrocytes, higher = more signal, called active from +8 up or from −8 down.
The nature of assay [5]: changes in parasitized red cell lysis, either direction – P. falciparum Indochina, OD700, 3 h, PSAC antagonist project, primary screen (AID 1156). As to conditions: P. falciparum-infected erythrocytes, osmotic lysis, higher = more signal, called active from +8 up or from −8 down.
The nature of assay [6]: plasmodial surface anion channel blockers, osmotic lysis – cell-based, P. falciparum Indochina, OD700, 18 h, primary screen (AID 1157). The note with it: P. falciparum Indochina infected erythrocytes, osmotic lysis OD700, 18 h; higher = more signal, called active from +8 up or from −8 down.
Assay [7] is described as follows: S6 kinase pathway phospho-S6 level changes – cell-based, A549, cytoblot, luminescence, serum-stimulated, primary screen (AID 1158).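 Further: serum-stimulated A549 lung adenocarcinoma cells; signal is phosphorylated S6 detected by cytoblot immunostaining with HRP secondary.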 The note with it: 5 h, higher = more signal.
The target in assay [8] is NADPH oxidase 2 (Homo sapiens) (UniProt P04839). As to the kind of experiment: compounds shifting NOX2 Amplex Red fluorescence – cell-based, HEK293-NOX2, PMA-stimulated, NOX inhibitor project, primary screen (AID 1159). Further: test concentration not given here. The note with it: 45 min, higher = more signal, called active from +8 up or from −8 down.
Sequence of NADPH oxidase 2 (Homo sapiens) (P04839 whole entry, looked up): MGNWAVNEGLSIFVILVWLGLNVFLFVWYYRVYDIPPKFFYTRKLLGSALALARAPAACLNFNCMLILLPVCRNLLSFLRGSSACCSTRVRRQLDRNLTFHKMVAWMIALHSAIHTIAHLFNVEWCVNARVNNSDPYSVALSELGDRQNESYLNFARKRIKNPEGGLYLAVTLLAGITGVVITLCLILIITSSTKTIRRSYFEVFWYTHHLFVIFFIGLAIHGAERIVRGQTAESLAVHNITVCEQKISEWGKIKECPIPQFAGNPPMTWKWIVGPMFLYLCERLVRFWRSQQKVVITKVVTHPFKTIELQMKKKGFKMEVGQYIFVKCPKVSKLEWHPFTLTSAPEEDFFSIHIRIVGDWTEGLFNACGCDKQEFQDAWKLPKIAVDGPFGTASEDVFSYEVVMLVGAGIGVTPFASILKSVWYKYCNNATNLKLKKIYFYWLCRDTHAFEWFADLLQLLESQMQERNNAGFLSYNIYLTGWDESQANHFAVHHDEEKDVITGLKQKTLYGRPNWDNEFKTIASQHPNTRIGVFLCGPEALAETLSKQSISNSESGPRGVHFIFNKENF
The target of assay [9] is NADPH oxidase 4 (Homo sapiens) (UniProt Q9NPH5). Put plainly: compounds shifting NOX4 Amplex Red fluorescence – cell-based, HEK293-NOX4, tetracycline-induced, NOX inhibitor project, primary screen (AID 1160). As to conditions: HEK293-NOX4, Amplex Red H2O2 fluorescence, 45 min; higher = more signal, called active from +8 up or from −8 down.
Sequence of NADPH oxidase 4 (Homo sapiens) (Q9NPH5 whole entry, looked up): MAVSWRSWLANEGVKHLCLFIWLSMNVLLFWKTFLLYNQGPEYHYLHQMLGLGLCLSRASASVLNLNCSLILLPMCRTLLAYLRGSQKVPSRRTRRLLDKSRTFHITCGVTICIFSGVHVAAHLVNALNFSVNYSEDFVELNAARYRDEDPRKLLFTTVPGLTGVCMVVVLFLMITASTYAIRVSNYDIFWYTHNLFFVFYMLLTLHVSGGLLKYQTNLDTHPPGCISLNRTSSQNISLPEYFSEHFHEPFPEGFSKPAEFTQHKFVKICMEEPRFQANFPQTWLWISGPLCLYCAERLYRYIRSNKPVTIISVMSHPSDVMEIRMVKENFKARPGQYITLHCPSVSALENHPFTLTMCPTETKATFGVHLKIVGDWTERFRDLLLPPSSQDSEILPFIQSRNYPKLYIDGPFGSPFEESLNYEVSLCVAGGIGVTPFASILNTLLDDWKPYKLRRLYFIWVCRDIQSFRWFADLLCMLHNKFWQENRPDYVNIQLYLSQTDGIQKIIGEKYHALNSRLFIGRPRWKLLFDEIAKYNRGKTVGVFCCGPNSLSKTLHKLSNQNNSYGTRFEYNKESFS
In assay [10] the target is NADPH oxidase 5 (Homo sapiens) (UniProt Q96PH1). Put plainly: compounds shifting NOX5 Amplex Red fluorescence – cell-based, HEK293-NOX5, NOX inhibitor project, primary screen (AID 1161). The note with it: HEK293-NOX5, ionomycin, 45 min, higher = more signal.
Sequence of NADPH oxidase 5 (Homo sapiens) (Q96PH1 whole entry, looked up): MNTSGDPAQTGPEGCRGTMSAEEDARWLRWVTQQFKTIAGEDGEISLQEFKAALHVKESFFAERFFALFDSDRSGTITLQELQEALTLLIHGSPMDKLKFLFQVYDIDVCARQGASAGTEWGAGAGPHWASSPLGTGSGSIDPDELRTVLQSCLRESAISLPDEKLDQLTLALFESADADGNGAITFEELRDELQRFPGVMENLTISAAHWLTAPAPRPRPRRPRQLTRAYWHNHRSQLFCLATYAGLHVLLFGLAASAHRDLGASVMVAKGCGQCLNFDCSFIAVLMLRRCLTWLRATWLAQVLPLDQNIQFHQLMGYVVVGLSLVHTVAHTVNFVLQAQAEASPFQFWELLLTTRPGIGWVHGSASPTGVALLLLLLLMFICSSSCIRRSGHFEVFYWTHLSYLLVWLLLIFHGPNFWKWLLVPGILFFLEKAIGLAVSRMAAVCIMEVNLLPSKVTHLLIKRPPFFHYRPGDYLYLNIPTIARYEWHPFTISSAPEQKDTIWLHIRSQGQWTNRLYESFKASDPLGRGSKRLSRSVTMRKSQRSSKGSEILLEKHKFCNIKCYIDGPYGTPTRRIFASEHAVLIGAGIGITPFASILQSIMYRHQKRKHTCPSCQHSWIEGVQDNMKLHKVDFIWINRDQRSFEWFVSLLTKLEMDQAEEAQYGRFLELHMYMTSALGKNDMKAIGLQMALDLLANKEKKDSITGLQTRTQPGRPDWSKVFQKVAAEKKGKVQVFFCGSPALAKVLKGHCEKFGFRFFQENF
The nature of assay [11]: compound effects on lung adenocarcinoma cell viability – A549, calcein-AM fluorescence, 48 h, basal, profiling panel (AID 1162). Further: test concentration not given here. As to conditions: higher = more signal.
Assay [12] can be described thus: compound effects on differentiated 3T3-L1 adipocyte viability – cell-based, 3T3-L1 adipocytes, calcein-AM fluorescence, 48 h, basal, profiling panel (AID 1163). Further: test concentration not given here. As to conditions: 3T3-L1 adipocytes viability, higher = more signal.
Assay [13] in a line: compound effects on hepatocellular carcinoma cell viability – HepG2, calcein-AM fluorescence, 48 h, basal, profiling panel (AID 1164). Further: test concentration not given here. As to conditions: higher = more signal.
A short description of assay [14]: compound effects on multiple myeloma cell viability – MM1S, calcein-AM fluorescence, 48 h, basal, profiling panel (AID 1165).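 Further: viability of MM1S multiple myeloma cells under basal unstimulated conditions; test concentration not given here.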 The note with it: higher = more signal.
The nature of assay [15]: calcein-AM signal in unstimulated myeloma cells – cell-based, calcein-AM fluorescence, 48 h, PK04 Diversity Set, profiling panel (AID 1166).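 Further: cells grown under basal conditions without added stimulus; test concentration not given here.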 As to conditions: RPMI8226 myeloma viability, higher = more signal.
Assay [16] in a line: JC-1 mitochondrial signal, unstimulated HepG2 cells – cell-based, JC-1 fluorescence, 24 h, 100 nL compound, profiling panel (AID 1167). Further: test concentration not given here. As to conditions: HepG2 mitochondrial potential, higher = more signal.
A short description of assay [17]: JC-1 mitochondrial signal, unstimulated adipocytes – cell-based, JC-1 fluorescence, 3T3-L1 adipocytes, 24 h, 100 nL compound, profiling panel (AID 1168). Further: test concentration not given here. As to conditions: JC-1 mitochondrial fluorescence, higher = more signal, called active from +8 up or from −8 down.
The nature of assay [18]: JC-1 mitochondrial signal, unstimulated myeloma cells – cell-based, JC-1 fluorescence, RPMI8226, 24 h, 100 nL compound, profiling panel (AID 1169). Further: test concentration not given here. As to conditions: JC-1 mitochondrial potential fluorescence, higher = more signal.
Assay [19] is described as follows: JC-1 mitochondrial signal, unstimulated MM1S myeloma – cell-based, JC-1 fluorescence, 24 h, 100 nL compound, profiling panel (AID 1170). Further: test concentration not given here. The note with it: MM1S mitochondrial potential, higher = more signal.
Assay [20] in a line: resazurin metabolic signal in A549 cells – cell-based, resazurin fluorescence, 24 h, PK04 Diversity Set, profiling panel (AID 1171). Further: test concentration not given here. As to conditions: A549 viability, higher = more signal, called active from +8 up or from −8 down. (In general: Alamar Blue is a resazurin reagent that responds to reducing activity.)

Activity calls are given as the source filed them.

`C=C[C@@H](CO)N(Cc1ccc(OC)cc1)S(=O)(=O)c1ccc(Br)cc1`: the z-score in [1] was 1.77 (inactive); in assay [3], 2.48 (inactive); in [4], -0.457 (inactive); in assay [5], -1.21 (inactive); in [6], -1.1 (inactive); in [7], 1.66. For the same molecule, the z-score is -1.84 (inactive) in assay [8]; 0.114 (inactive) in assay [9]; -1.26 in [10]; 1.49 in assay [11]; 0.773 in assay [12]; 0.349 in assay [13]. Besides, the z-score in assay [14] was 1.39; in assay [15] it was 0.613; in assay [16], 0.622; in assay [17], 2.05 (inactive); in [18], 0.359; in assay [19], -0.159. The z-score in assay [20] is 1.23 (inactive). Besides, the composite z-score in assay [2] is -0.639.

`C=C(/C(=C/C[C@H](OC(C)=O)c1ccc(CO)o1)c1cnc2ccccc2c1)C(C)C`: the z-score in [1] is -0.0554 (inactive); in assay [3], 3.56 (inactive); in [4] it was 0.625 (inactive); in [5], 0.589 (inactive); in assay [6], 0.0124 (inactive); in assay [7] it was 0.38. Also, the z-score is -0.306 (inactive) in assay [8]; -0.246 (inactive) in [9]; -0.219 in assay [10]; -0.166 in assay [11]; 0.283 in assay [12]; -0.7 in [13]. Besides, the z-score was -1.36 in assay [14]; -1.47 in assay [15]; -1.36 in assay [16]; -0.524 (inactive) in assay [17]; 0.867 in assay [18]; 0.246 in [19]. Further, in assay [20], the z-score was 0.643 (inactive). For the same molecule, the composite z-score in assay [2] worked out at 0.215.

Turning to `COc1ccc([Si](C)(C)[C@@H]2[C@@H](CCO)O[C@]3(C(=O)N(Cc4ccccc4)c4ccc(N5C(=O)c6cccc7cccc5c67)cc43)[C@H]2C)cc1`, the z-score was 0.487 (inactive) in assay [1]; 2.72 (inactive) in [3]; 2.2 (inactive) in assay [4]; 0.504 (inactive) in assay [5]; 1.16 (inactive) in assay [6]; -0.0126 in assay [7]. Besides, the z-score in assay [8] is 0.326 (inactive); in assay [9], 0.1 (inactive); in assay [10] it was 2.32; in [11], -0.768; in assay [12], -0.384; in [13], -0.916. In addition, the z-score was -0.61 in assay [14]; -2.73 in [15]; -0.555 in assay [16]; 0.943 (inactive) in assay [17]; -0.751 in assay [18]; -1.3 in assay [19]. In addition, the z-score in assay [20] is -0.149 (inactive). For the same molecule, in assay [2], the composite z-score is -0.0111.

With `C=CCC(OC(C)=O)[C@@H]1[C@@H](N(Cc2ccc(-c3ccccc3)cc2)C(=O)c2ccc(-c3ccccc3)cc2)c2cc(OCCCO)ccc2N1C(=O)c1ccc2ccccc2c1` (stereo not given in full), the z-score in assay [1] is -0.75 (inactive); in [3], 0.225 (inactive); in [4], -0.135 (inactive); in assay [5], -0.503 (inactive); in assay [6], -0.0602 (inactive); in assay [7] it was 0.6. Moreover, the z-score is 0.707 (inactive) in [8]; 0.987 (inactive) in assay [9]; 0.99 in assay [10]; -0.77 in assay [11]; 0.676 in assay [12]; 0.313 in assay [13]. Further, the z-score in assay [14] is -0.531; in assay [15], -0.685; in assay [16], 1.42; in assay [17] it was -0.645 (inactive); in assay [18], 0.795; in assay [19], 0.563. Moreover, the z-score in assay [20] was 0.204 (inactive). The molecule further registered a composite z-score in assay [2] of 0.445.

`COc1ccc([Si](C)(C)[C@@H]2[C@@H](CCO)O[C@]3(C(=O)N(Cc4ccccc4)c4ccc(N5CCOC5=O)cc43)[C@H]2C)cc1`: the z-score was 0.519 (inactive) in assay [1]; 3.02 (inactive) in assay [3]; -0.0856 (inactive) in assay [4]; 0.796 (inactive) in [5]; -1.09 (inactive) in [6]; 2.12 in [7]. Also, the z-score in assay [8] was -0.245 (inactive); in assay [9] it was 0.699 (inactive); in assay [10], -1.07; in assay [11], -1.39; in assay [12], 1.67; in assay [13], -1.26. Also, the z-score is -2.34 in assay [14]; -3.44 in assay [15]; -0.309 in assay [16]; 0.168 (inactive) in assay [17]; -0.947 in assay [18]; -0.756 in assay [19]. Besides, in assay [20], the z-score is -1.94 (inactive). This molecule also returned a composite z-score in assay [2] of 0.042.

These data come from PubChem BioAssay.
